Test results published in PubChem BioAssay.
Calls of active or inactive are those of the source.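 How the source made its calls, unless noted: active means inhibition at or above 50% at 10 µM; inactive means inhibition below 50%.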

What was measured:
[1] = inhibitors of TNFa-induced NFkB p65 translocation, primary screen, imaging, HUVEC, MLSMR starter and 10KST1 sets (AID 438;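 active means inhibition above 20% together with a positive visual image hit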;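 further: compound added about 3h40 before a 20 min TNFalpha stimulation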;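 on inhibition: signal is the nuclear over cytoplasmic p65 intensity ratio per well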); conditions: HUVEC TNFa-induced p65 nuclear translocation; cell count: measured here: nuclei count (cytotoxicity indicator), at 2.08 µM; inhibition: at 2 µM, stronger effect = higher value, 0% TNFa-plus-vehicle, 100% no-TNFa wells
[2] = inhibitors of mutant huntingtin aggregation, primary screen, imaging, exon1htt(103Q)mCFP cells, high-content imaging (AID 483;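 active means visual image review flags a hit and inhibition of aggregation exceeds 20%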;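 further: compound exposure lasted 3 days before fixation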;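 on nuclei count: percent of the per-plate median nuclei count of sample wells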); conditions: exon1htt(103Q)mCFP cell line, aggregate imaging, at 2 µM; inhibition of aggregation: stronger effect = higher value; nuclei count: measured here: cell count, toxicity
[3] = inhibitors of E-selectin induction by TNFa, primary screen, imaging, HUVEC, immunofluorescence, MLSMR starter and 10KST1 sets (AID 487;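 active means visually confirmed hit in the image check and inhibition above 20%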;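 on inhibition: signal is fraction of cell area covered by stained E-selectin grains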;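 on nuclei count: 100% = median nuclei count of all wells on the same plate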); conditions: HUVEC TNFalpha-induced E-selectin immunofluorescence imaging, at 2 µM; inhibition: stronger effect = higher value; nuclei count: measured here: cell number, toxicity
[4] = target: Voltage-gated potassium channel subunit beta-2 (Rattus norvegicus) (UniProt P62483); assay: KvBeta enzyme negative modulators, primary screen, biochemical, NADPH fluorescence (AID 622;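 active means fluorescence slope higher than the sample average by over 3 SD, cut at about -0.22 in these data, passing the limit was not always enough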;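 further: slope of raw intensity against log time taken from 70 to 1610 s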); conditions: recombinant KvBeta, 4-cyanobenzaldehyde reduction, at 10 µM, stronger effect = higher value
[5] = target: Voltage-gated potassium channel subunit beta-2 (Rattus norvegicus) (UniProt P62483); assay: KvBeta positive modulators, primary screen, biochemical, NADPH fluorescence (AID 623;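 active means NADPH fluorescence slope more negative than the mean of all samples by about 3 SD, 99.7% confidence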;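 further: fluorescence intensity change per second fitted from 20 to 320 s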); conditions: Recombinant KvBeta, NADPH fluorescence decrease slope, 10 min; at 10 µM; stronger effect = lower value
[6] = target: Alpha-2C adrenergic receptor (Homo sapiens) (UniProt P18825); assay: modulators of alpha2C/GIRK thallium flux, primary screen, cell-based, HEK293 alpha2C/GIRK1/2 (AID 624;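 active means fluorescence slope after compound addition differing from the mean of all screened samples at 99.7% confidence, in either direction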;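 further: slope of fluorescence ratio to pre-addition baseline per second over 15 to 24 s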); conditions: thallium flux BTC fluorescence, at 10 µM, actives lie on both sides
[7] = inhibitors of Sendai virus-induced IRF3 signaling, primary screen, TLR/RLR signaling modifier project, cell-based, Sendai virus stimulus, luciferase, 10K MLSCN set (AID 602276); conditions: HEK293 RL24 IRF3 luciferase reporter, at 10 µM, stronger effect = higher value;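 further: firefly luciferase from ISG56 promoter only with Renilla not read in this screen; 0% = Sendai virus plus DMSO and 100% = medium plus DMSO without virus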
[8] = inhibitors of poly I:C-induced TLR3 signaling, primary screen, cell-based, poly I:C stimulus, luciferase, 10K MLSCN set (AID 602277;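 active means inhibition of the reporter signal at or above 50%; inactive means inhibition below 50%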); conditions: HEK293-TLR3 RL24 IRF3 luciferase reporter, at 10 µM, stronger effect = higher value

Sequence of Voltage-gated potassium channel subunit beta-2 (Rattus norvegicus) (P62483 whole entry, looked up): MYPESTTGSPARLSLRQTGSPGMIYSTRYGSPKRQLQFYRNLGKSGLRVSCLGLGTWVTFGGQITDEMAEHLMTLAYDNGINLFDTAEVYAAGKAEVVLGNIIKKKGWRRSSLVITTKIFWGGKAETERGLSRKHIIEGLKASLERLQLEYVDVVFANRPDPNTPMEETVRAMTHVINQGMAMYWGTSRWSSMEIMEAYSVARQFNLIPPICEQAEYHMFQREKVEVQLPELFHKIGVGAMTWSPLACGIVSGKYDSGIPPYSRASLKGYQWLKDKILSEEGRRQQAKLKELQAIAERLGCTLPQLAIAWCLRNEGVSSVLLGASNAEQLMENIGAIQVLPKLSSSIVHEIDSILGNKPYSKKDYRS
Sequence of Alpha-2C adrenergic receptor (Homo sapiens) (P18825 whole entry, looked up): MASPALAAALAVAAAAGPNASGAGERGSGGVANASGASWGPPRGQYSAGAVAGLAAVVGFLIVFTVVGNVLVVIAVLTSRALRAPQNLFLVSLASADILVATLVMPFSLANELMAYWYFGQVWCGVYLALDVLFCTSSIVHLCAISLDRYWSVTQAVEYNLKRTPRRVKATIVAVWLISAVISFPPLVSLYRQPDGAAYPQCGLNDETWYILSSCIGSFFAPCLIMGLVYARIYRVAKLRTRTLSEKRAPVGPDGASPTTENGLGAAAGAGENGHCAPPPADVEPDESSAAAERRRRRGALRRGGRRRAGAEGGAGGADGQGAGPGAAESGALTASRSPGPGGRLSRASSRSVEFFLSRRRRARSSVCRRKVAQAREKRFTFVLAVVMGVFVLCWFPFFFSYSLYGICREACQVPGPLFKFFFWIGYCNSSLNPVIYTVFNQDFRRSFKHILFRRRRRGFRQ

SMILES | cell count [1] | inhibition [1] | inhibition of aggregation [2] | nuclei count [2] | inhibition [3] | nuclei count [3] | fluorescence slope [4] | NADPH fluorescence slope [5] | slope [6] | inhibition [7] | inhibition [8]
CCn1c(=O)cc(OCC(=O)Nc2nc(C)cs2)c2ccccc21 | 809 | -1.7% (inactive) | -24.7% (inactive) | 90.4% | -54.6% (inactive) | 125% | -0.525 (inactive) | -3.4e-05 (inactive) | 0.00615 (inactive) | 7.74% (inactive) | 32.8% (inactive)
COC(=O)CSc1nc2ncc(Cl)cc2[nH]1 | 542 | 8.6% (inactive) | -23.3% (inactive) | 106% | -49.2% (inactive) | 106% | -0.462 (inactive) | -6.4e-05 (inactive) | 0.00642 (inactive) | 15.8% (inactive) | 25.3% (inactive)
O=C1CN(c2nc3ccccc3n3cnnc23)CC(=O)N1CCc1ccccc1 | 662 | 10% (inactive) | -13% (inactive) | 112% | -66% (inactive) | 116% | -0.588 (inactive) | -6.3e-05 (inactive) | 0.00474 (inactive) | 6.8% (inactive) | 9.78% (inactive)
CCc1cccc(NC(=O)C2CCCN(S(=O)(=O)c3c(C)[nH]c(=O)[nH]c3=O)C2)c1 (centres undefined) | 325 | -10.3% (inactive) | 0.8% (inactive) | 106% | -57.4% (inactive) | 104% | -0.405 (inactive) | -3.6e-05 (inactive) | 0.0033 (inactive) | 9.85% (inactive) | 23.9% (inactive)
N#CCc1c(C#N)c(N)nc(N2CCN(S(=O)(=O)c3ccccc3)CC2)c1C#N | 349 | 1.3% (inactive) | -7.2% (inactive) | 96.4% | 14.3% (inactive) | 108% | -0.427 (inactive) | -4.2e-05 (inactive) | 0.00665 (inactive) | 11% (inactive) | 34.3% (inactive)
O=C(CSc1nc2ccccc2s1)N1CCOCC1 | 330 | 0.5% (inactive) | -12.6% (inactive) | 105% | -38.9% (inactive) | 118% | -0.525 (inactive) | -1.9e-05 (inactive) | 0.00424 (inactive) | -27.4% (inactive) | -58.1% (inactive)
O=S(=O)(Nc1ncccn1)c1ccc(Nc2ncnc3ccccc23)cc1 | 623 | -16.4% (inactive) | -7.6% (inactive) | 89.3% | -6% (inactive) | 105% | -0.459 (inactive) | -4.3e-05 (inactive) | 0.00604 (inactive) | -24.5% (inactive) | 12.4% (inactive)
N#Cc1ccc(CSc2nnc(-c3cccs3)n2-c2ccccc2)cc1 | 369 | -6% (inactive) | -12.4% (inactive) | 99.1% | -50% (inactive) | 120% | -0.5 (inactive) | 9.2e-06 (inactive) | 0.00461 (inactive) | -0.725% (inactive) | 2.95% (inactive)
COCCn1c(SCC(=O)Nc2ccc3c(c2)OCCO3)nc2c(c1=O)SC(C)C2 (centres undefined) | 715 | -4.4% (inactive) | -19.9% (inactive) | 106% | -36.9% (inactive) | 116% | -0.413 (inactive) | 3.3e-05 (inactive) | 0.00496 (inactive) | -10.2% (inactive) | -0.542% (inactive)
CCc1nn(CC(=O)N2CCN(Cc3ccc4c(c3)OCO4)CC2)c(=O)c2cc3occc3n12 | 341 | 1.7% (inactive) | -11.1% (inactive) | 90.2% | -0.9% (inactive) | 105% | -0.353 (inactive) | -1.6e-05 (inactive) | 0.00432 (inactive) | -5.95% (inactive) | -24.9% (inactive)
Cc1csc(NC(=O)c2ccoc2C)n1 | 435 | 1.3% (inactive) | -7.1% (inactive) | 90.7% | 9% (inactive) | 97.9% | -0.534 (inactive) | 2.1e-05 (inactive) | 0.00451 (inactive) | -53.3% (inactive) | -87.5% (inactive)
O=C(CSc1nnc(Cn2c(=O)sc3ccccc32)n1-c1ccccc1)NCC1CCCO1 (centres undefined) | 525 | -6.2% (inactive) | 1.1% (inactive) | 106% | -19.9% (inactive) | 116% | -0.583 (inactive) | -2.3e-05 (inactive) | 0.00648 (inactive) | 12% (inactive) | 37.7% (inactive)
COCC(=O)N(C)c1nnc(-c2ccccn2)s1 | 433 | 1.4% (inactive) | 16.5% (inactive) | 84.4% | -12.1% (inactive) | 107% | -0.167 (inactive) | -1.3e-05 (inactive) | 0.0059 (inactive) | -7.53% (inactive) | -17.6% (inactive)
Cc1nc(NCc2ccc3c(c2)OCO3)c2oc3ccccc3c2n1 | 292 | 12.8% (inactive) | -3.5% (inactive) | 105% | 44.7% (inactive) | 101% | -0.516 (inactive) | 2.5e-05 (inactive) | 0.00488 (inactive) | 4.64% (inactive) | -12% (inactive)
Cc1ccc(C(=O)N2CCCC(c3nc4c(nnn4Cc4ccccc4)c(=O)[nH]3)C2)cc1 (centres undefined) | 671 | -6.5% (inactive) | -2.8% (inactive) | 118% | -44.4% (inactive) | 104% | -0.38 (inactive) | -5.9e-05 (inactive) | 0.00676 (inactive) | 13.8% (inactive) | 21.2% (inactive)
CC(C)Cc1nnc(NS(=O)(=O)c2ccc(Cl)cc2)s1 | 652 | 5.4% (inactive) | -9.3% (inactive) | 112% | -21.2% (inactive) | 112% | -0.541 (inactive) | 4.8e-06 (inactive) | 0.0081 (inactive) | 12.6% (inactive) | 27.6% (inactive)
Fc1ccc(Cn2nnc(-c3ccc(CN4CCOCC4)cc3)n2)cc1 | 299 | 4.3% (inactive) | 11.5% (inactive) | 102% | 9.3% (inactive) | 117% | -0.44 (inactive) | -1.1e-05 (inactive) | 0.00406 (inactive) | -2.6% (inactive) | -37.2% (inactive)
O=C(CN1CCOCC1)N1CCCc2c1c(=O)oc1ccc(OCc3ccccc3)cc21 | 427 | 7.3% (inactive) | 5.6% (inactive) | 109% | -40.7% (inactive) | 109% | -0.589 (inactive) | -4.6e-05 (inactive) | 0.00267 (inactive) | -0.877% (inactive) | 9.59% (inactive)
NC(=O)CSc1cn(CCNC(=O)c2cccs2)c2ccccc12 | 604 | -1.4% (inactive) | 7% (inactive) | 84.8% | 19% (inactive) | 98.2% | -0.436 (inactive) | -4.5e-05 (inactive) | 0.00564 (inactive) | -2.46% (inactive) | 23.4% (inactive)
